Reference: PubChem BioAssay AID624352 (Sanford-Burnham Center for Chemical Genomics, 2012)
The campaign covered roughly 360,000 compounds. About 2,600 (0.72%) were called active.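 Rule for the calls: active = inhibition of the luminescence signal of 40% or more relative to plate controls, in a single-dose primary screen at 18.75 µM; inactive = the rest.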 Shown is part of a subset that was picked to be rich in actives.

Test: HIF-2a reporter inhibitors, primary screen, luminescence, 786-0 RCC cells (AID 624352)
Details: 786-0 RCC cells HIF-2a reporter, luciferase luminescence, overnight; at 18.8 µM; stronger effect = higher value

Which inhibition does the source give for `Cc1nc(C(=O)N2CCCC(C(=O)c3ccc(Cl)cc3)C2)cs1` (stereo not drawn) here?
Its inhibition is 3.92% (inactive).

Which inhibition does the source give for `CC[C@@H]1Cc2cc(O)ccc2C2=C1c1ccc(O)cc1C[C@H]2CC` here?
The inhibition was 45.9% (active).

For `COC(=O)c1sccc1NC(=O)CSc1ccccc1NS(=O)(=O)c1cc(Cl)ccc1Cl`, which inhibition is on record?
The inhibition was 7.65% (inactive).

With `O=S1(=O)CC(N2CCN(Cc3ccccc3F)CC2)CN1Cc1cn(Cc2cccc(C(F)(F)F)c2)nn1` (stereo not drawn) as the compound, how does the inhibition read?
Its inhibition is 1.15% (inactive).

With `Nc1c(-c2cccc(Cl)c2)cnn1-c1cccc([N+](=O)[O-])c1` as the compound, how does the inhibition read?
The inhibition was -139% (inactive).

With `O=C(CCCN1C(=O)C(c2ccccc2)Oc2cccnc21)Nc1ccccc1Br` (stereo not drawn) as the compound, how does the inhibition read?
Its inhibition is 12.9% (inactive).

Which inhibition does the source give for `Cc1ccc(-c2cnc(NC(=O)CCC(=O)N(C)Cc3ccccc3)n2C)cc1` here?
The inhibition was -43.9% (inactive).

With `c1ccc(-n2cccc2)c(N2CCCCC2)c1` as the compound, how does the inhibition read?
Its inhibition is 13.2% (inactive).

Which inhibition does the source give for `Cc1cc(C)c2c(NC(=O)C3CC3)nn(C)c2n1` here?
The inhibition was 0.567% (inactive).

With `CCC(=O)Nc1ccc(C(=O)CSc2nnc(CNc3ccc(Cl)cc3)o2)cc1OC` as the compound, how does the inhibition read?
Its inhibition is 14.6% (inactive).

For `Cc1sc2ccccc2c1CNC[C@H]1O[C@@H](n2ccc(=O)[nH]c2=O)[C@H](O)[C@@H]1O`, which inhibition is on record?
Its inhibition is 11.7% (inactive).

With `COc1ccc(C2=NO[C@@H]3C(=O)N(Cc4ccccc4)C(=O)[C@H]23)cc1OC` as the compound, how does the inhibition read?
The inhibition was 16.2% (inactive).

With `Cc1cccc(CS(=O)(=O)c2ncc(Cl)c(C(=O)Nc3ccc(F)cc3)n2)c1` as the compound, how does the inhibition read?
The inhibition was 86.1% (active).

Which inhibition does the source give for `COCc1cc(=O)n2[nH]c(C)c(-c3ccccc3)c2n1` here?
Its inhibition is 11.1% (inactive).

Which inhibition does the source give for `COc1ccc(N2CCN(C(=O)COC(=O)c3cccc(S(=O)(=O)Nc4ccccc4OC)c3)CC2)cc1` here?
Its inhibition is 12.6% (inactive).

Which inhibition does the source give for `COCCNC(=O)c1ccccc1-c1nc(-c2ccccc2Cl)no1` here?
The inhibition was -82.5% (inactive).

With `Cc1cc(NC(=O)COc2ccccc2C#N)no1` as the compound, how does the inhibition read?
The inhibition was -198% (inactive).

For `O=C1/C(=C\c2ccc([N+](=O)[O-])cc2)CS(=O)(=O)C/C1=C/c1ccc([N+](=O)[O-])cc1`, which inhibition is on record?
The inhibition was 92.6% (active).

With `Fc1ccc2nc(-c3ccccc3)nc(SCc3nnc(-c4ccccc4)o3)c2c1` as the compound, how does the inhibition read?
The inhibition was 23.8% (inactive).

Which inhibition does the source give for `CCc1ccccc1N(CC(=O)NCCSCc1ccco1)S(C)(=O)=O` here?
The inhibition was 11.4% (inactive).

Which inhibition does the source give for `CC(C)CN(C(=O)c1ccc2c(c1)OCO2)C1CCS(=O)(=O)C1` (stereo not drawn) here?
Its inhibition is 24.2% (inactive).

For `CCCC(=O)N1CCN(c2nnc(-c3ccc(C)cc3)c3ccccc23)CC1`, which inhibition is on record?
The inhibition was 12.6% (inactive).

Which inhibition does the source give for `CCOC(=O)c1c(C)oc(C)c(C(=O)OCC)c1=O` here?
The inhibition was 0.843% (inactive).
